This note sets out measurements from PubChem BioAssay (NCI).

About 83,000 compounds went through this panel and 20% of them were active in at least one assay; those are over-represented in the sample as a whole.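 Method: cells in 96-well plates; compound added at one concentration; 48 h incubation; percent growth measured; values under 10 scored active.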 Activity calls are given as the source filed them.

The subject of one test is M14 melanoma. The test can be described thus: NCI-60 one-dose screen, 48 h (100 = growth as untreated, 0 = no growth, -100 = all killed). Particulars: 10 µM unless noted.
Regarding `O=C(Nc1ccc(Oc2ccc(Nc3nc4ccccc4s3)cc2)cc1)Nc1ccc(Cl)c(C(F)(F)F)c1`, the growth was -4.56% (active).
As to `Cc1cc(N=Nc2ccc(-c3ccc(N=Nc4ccc(O)c(C(=O)O)c4)cc3)cc2)c(N)c(N=Nc2ccc(C(=O)O)cc2)c1N`, the growth is 86.5% (inactive).
For `c1ccc2c(c1)cnc1ccccc12`, the growth was 99.6% (inactive).
On the same count and under the same terms, the value for `COc1ccc2[nH]c(C(=O)OCc3ccc4cccc(O)c4n3)cc2c1` was -75.6% (active).
Still for that read-out and setting: the value for `CC(=O)c1c(O)c(C)c(O)c2c1OC1=CC(=O)/C(=C(/C)N)C(=O)C12C` (stereo not drawn) was 93.6% (inactive).
Still for that read-out and setting: the value for `O=C(CI)NCCNc1cccc2c(S(=O)(=O)O)cccc12` was 98.4% (inactive); that for `CCN(CC)C(Cl)=Nc1ccc(Cl)cc1` was 107% (inactive); that for `c1ccc2c(Cc3csc4ccccc34)csc2c1` was 67.7% (inactive).
Consider `COS(=O)(=O)CCN(CCOS(C)(=O)=O)S(C)(=O)=O`, for which the growth was 94.3% (inactive).
With `O=C1/C(=C\c2cccn2Cc2ccc(F)cc2)c2ccccc2N1c1c(Cl)cccc1Cl`, the growth is 94.9% (inactive).
As for `CC(C)(C)c1ccc(Cn2c(-c3nonc3N)nc3ccccc32)cc1`, the growth is 66.9% (inactive).
On the same count and under the same terms, the value for `CSC(=S)N/N=C(\C)c1ccccn1` was 1.91% (active); that for `CC(CN1CCN(C)CC1)CN1c2ccccc2Sc2ccc(C(F)(F)F)cc21` (stereo not drawn) was 0.817% (active); that for `CCCOC(=O)C1c2cc3c(cc2CC(C)C1C(=O)OCCC)OCO3` (stereo not drawn) was 100% (inactive).
On the same count and under the same terms, as for `COc1cc(C2CC(c3ccc(Nc4ccnc5cc(Cl)ccc45)cc3)=NN2c2ccccc2)cc(OC)c1OC` (stereo not drawn), the figure is 55.5% (inactive); as for `CC(=O)c1c(C)nc(-c2cc(C)cc(Cl)c2)nc1-c1cccc(Oc2ccccc2)c1`, 31.7% (inactive); as for `CC(C)NC(=O)OCC#CCOC(=O)NC(C)C`, 101% (inactive).
Turning to `Cc1nc2c(-c3cnc(N)nc3)nc(N3CCOCC3)nc2n1C(C)C`, the growth was 4.2% (active).
Consider `Cc1nc2ccc(Nc3nc(N4CCOCC4)nc(N4CCN(C)CC4)n3)cc2n1Cc1ccccc1`, for which the growth was 83.4% (inactive).
Same read-out and setting: as for `CC(C)CC(NC(=O)C(CCCN=C(N)N)NC(=O)OCc1ccccc1)C(=O)NC(CNC(=O)/C=C/c1ccccc1)C(C)C` (stereo not drawn), the figure is 106% (inactive).
On the same count and under the same terms, the value for `CCOC(=O)c1ccc(NCCC(=O)O)cc1` was 104% (inactive); that for `Cc1ccc(-c2cnc3sc4ccc(Cl)cc4n23)cc1` was 100% (inactive).
The same measure, in the same setting: the value for `CC(C)CC(NC(=O)OCC1c2ccccc2-c2ccccc21)C(=O)O` (stereo not drawn) was 105% (inactive); that for `CN1CCN(Cc2ccc(NC(=O)c3cncc(C#Cc4ccc(N)nc4)c3)cc2C(F)(F)F)CC1` was -37% (active).

The next test relates to HCT-15 colon. The test is described as above. Particulars: 10 µM unless noted.
For the molecule `O=C(Nc1ccc(Oc2ccc(Nc3nc4ccccc4s3)cc2)cc1)Nc1ccc(Cl)c(C(F)(F)F)c1`, the growth is 8.45% (active).
As for `C[C@]12CCc3nc(Nc4ccc(O)cc4)sc3C1=CC[C@@H]1[C@@H]2CC[C@]2(C)/C(=N/NC(N)=S)CC[C@@H]12`, the growth is -48% (active).
As to `Cc1cc(N=Nc2ccc(-c3ccc(N=Nc4ccc(O)c(C(=O)O)c4)cc3)cc2)c(N)c(N=Nc2ccc(C(=O)O)cc2)c1N`, the growth is 74.8% (inactive).
Same read-out and setting: the value for `c1ccc2c(c1)cnc1ccccc12` was 98.4% (inactive); that for `Cc1cc(C)c2c(n1)sc1c(Nc3ccc(OCc4ccccc4)cc3)ncnc12` was 100% (inactive); that for `COc1ccc2[nH]c(C(=O)OCc3ccc4cccc(O)c4n3)cc2c1` was -43.8% (active).
In the case of `Cc1ccc2oc(=O)cc(-c3nc4ccc([N+](=O)[O-])cc4[nH]3)c2c1`, the growth is 59.4% (inactive).
With `Cc1nc2ccc(Nc3nc(Cl)nc(N4CCOCC4)n3)cc2n1Cc1ccccc1`, the growth was 76.9% (inactive).
Still for that read-out and setting: the value for `CC(=O)c1c(O)c(C)c(O)c2c1OC1=CC(=O)/C(=C(/C)N)C(=O)C12C` (stereo not drawn) was 83.3% (inactive).
The same measure, in the same setting: as for `O=C(CI)NCCNc1cccc2c(S(=O)(=O)O)cccc12`, the figure is 98.6% (inactive); as for `O=c1[nH]cnc2nc[nH]c12`, 107% (inactive); as for `CCN(CC)C(Cl)=Nc1ccc(Cl)cc1`, 98.1% (inactive).
The same measure, in the same setting: as for `c1ccc2c(Cc3csc4ccccc34)csc2c1`, the figure is 76.1% (inactive).
Turning to `COS(=O)(=O)CCN(CCOS(C)(=O)=O)S(C)(=O)=O`, the growth was 95.4% (inactive).
The same measure, in the same setting: the value for `COc1cc(C2CC(c3cccc(Nc4ccnc5cc(Cl)ccc45)c3)=NN2c2ccccc2)cc(OC)c1OC` (stereo not drawn) was 67.1% (inactive); that for `O=C1/C(=C\c2cccn2Cc2ccc(F)cc2)c2ccccc2N1c1c(Cl)cccc1Cl` was 56.2% (inactive).
Take `CC(C)(C)c1ccc(Cn2c(-c3nonc3N)nc3ccccc32)cc1`: the growth is 49.1% (inactive).
On the same count and under the same terms, the value for `CSC(=S)N/N=C(\C)c1ccccn1` was 34.7% (inactive).
Same read-out and setting: the value for `CCC(C)C1NC(=O)c2nc(oc2-c2ccccc2)-c2csc(n2)-c2csc(n2)-c2nc(oc2C)-c2coc(n2)CNC(=O)C(C(C)CC)NC1=O` (stereo not drawn) was -77.7% (active); that for `CCOC(=O)C1=C(C)NC(SCc2nnc(-c3ccc(Cl)cc3)o2)=NC1c1ccc(Br)cc1` (stereo not drawn) was 65.1% (inactive); that for `CC(CN1CCN(C)CC1)CN1c2ccccc2Sc2ccc(C(F)(F)F)cc21` (stereo not drawn) was 6.79% (active).
Still for that read-out and setting: as for `Cc1[nH]nc2ccc3nc(-c4ccc5[nH]ncc5c4)c4c(c3c12)CCCC4`, the figure is 16.2% (inactive); as for `CCCOC(=O)C1c2cc3c(cc2CC(C)C1C(=O)OCCC)OCO3` (stereo not drawn), 108% (inactive).
Take `COc1cc(C2CC(c3ccc(Nc4ccnc5cc(Cl)ccc45)cc3)=NN2c2ccccc2)cc(OC)c1OC` (stereo not drawn): the growth was 45.5% (inactive).
On the same count and under the same terms, as for `CC(=O)c1c(C)nc(-c2cc(C)cc(Cl)c2)nc1-c1cccc(Oc2ccccc2)c1`, the figure is 60.2% (inactive); as for `CC(C)NC(=O)OCC#CCOC(=O)NC(C)C`, 108% (inactive).
The same measure, in the same setting: the value for `Cc1nc2c(-c3cnc(N)nc3)nc(N3CCOCC3)nc2n1C(C)C` was 10.7% (inactive).
`[Ag].[Ag].[NH-]S(=O)(=O)c1ccc(N=Nc2cc(N=Nc3ccc(S([NH-])(=O)=O)cc3)c3c(NC(=O)C(Cl)Cl)cccc3c2OC(=O)C(Cl)Cl)cc1.[c-]1nccs1.[c-]1nccs1`: the growth was 79% (inactive).
Still for that read-out and setting: as for `Nc1ccc(N(O)/C=C2\C=CC=CC2=O)cc1N`, the figure is 87% (inactive).
In the case of `Cc1nc2ccc(Nc3nc(N4CCOCC4)nc(N4CCN(C)CC4)n3)cc2n1Cc1ccccc1`, the growth is 87.4% (inactive).
Still for that read-out and setting: the value for `CC(C)CC(NC(=O)C(CCCN=C(N)N)NC(=O)OCc1ccccc1)C(=O)NC(CNC(=O)/C=C/c1ccccc1)C(C)C` (stereo not drawn) was 96.5% (inactive); that for `CCOC(=O)c1ccc(NCCC(=O)O)cc1` was 97.1% (inactive); that for `Cc1ccc(-c2cnc3sc4ccc(Cl)cc4n23)cc1` was 100% (inactive).
On the same count and under the same terms, as for `COc1cc(C)c2c(=O)c3c(oc2c1)C(=O)c1c(O)c(OC)cc(O)c1C3=O`, the figure is 5.54% (active).
The same measure, in the same setting: as for `O=C(OCc1ccc2c(Br)cc(Br)c(O)c2n1)c1cc2ccccc2[nH]1`, the figure is -66.7% (active); as for `CN1CCN(Cc2ccc(NC(=O)c3cncc(C#Cc4cnc5cccnn45)c3)cc2C(F)(F)F)CC1`, 5.63% (active).
On to `CCOC(=O)c1ccccc1SC(C[N+](=O)[O-])c1ccccc1` (stereo not drawn), for which the growth was 59.6% (inactive).
On the same count and under the same terms, the value for `CC(C)CC(NC(=O)OCC1c2ccccc2-c2ccccc21)C(=O)O` (stereo not drawn) was 105% (inactive).
Same read-out and setting: the value for `CN1CCN(Cc2ccc(NC(=O)c3cncc(C#Cc4ccc(N)nc4)c3)cc2C(F)(F)F)CC1` was 7.71% (active).
